Test results reported in PubChem BioAssay (NCATS).
Where “and” joins values, the source holds several entries; their conditions need not be identical. Equal values may be shown once. Inconclusive results are not listed. Calls of active or inactive are those of the source. Unless noted, calls come from the whole dose curve; as a rule, active = well fitted curve in the direction sought with a large enough effect; inconclusive = small, poorly fitted or top-dose-only effect, or another doubt; inactive = no such curve, though single readings can be large; an effect the other way counts as inactive or inconclusive.

Key:
[1] = Cell Viability - LYMP2-025 (AID 976); conditions: LYMP2-025 lymphoblastoid cell viability; series mostly up to 92.2 µM;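 note: plate controls were DMSO only for no effect and tetraoctylammonium bromide control for full effect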
Outline: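 Luminescent ATP readout after 24 hr treatment of a human lymphoblastoid line (LYMP2-025, 2500 cells/well, 37 C). Reagent developed 30 min at room temperature; AC50 fitted with the Hill equation.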

[2] = Cell Viability - LYMP2-002 (AID 977); conditions: LYMP2-002 lymphoblastoid cell viability, qHTS; series mostly up to 92.2 µM;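 note: compound exposure lasted 24 h at 37 °C; plate controls were DMSO only for no effect and 92 µM tetraoctylammonium bromide for full effect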
Outline: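 Human lymphoblastoid cells (2500/well) in complete medium were preincubated 5 hr at 37 C, then exposed to compounds for 24 hr at 37 C. Intracellular ATP was read by CellTiter-Glo luminescence; AC50 came from Hill-equation concentration-response fits.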

[3] = Cell Viability - LYMP2-008 (AID 980); conditions: LYMP2-008 lymphoblastoid cell viability, qHTS; series mostly up to 92.2 µM; note: nearly all actives have a fitted effect of over 60% in size; note: potency is the fitted concentration of half-maximal effect; for activity change, negative = cytotoxicity: % is set by controls: 0 for no effect and ±100 for the full control effect
Outline: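 Measured: ATP-dependent luminescence, proportional to viable cell number, in human lymphoblastoid cells treated 24 hr with compound in complete culture medium. Values are AC50s from Hill-equation modelling of qHTS titrations.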

[4] = Cell Viability - LYMP2-014 (AID 983); conditions: LYMP2-014 lymphoblastoid cells, viability qHTS; series mostly up to 92.2 µM; note: nearly all actives have a fitted effect of over 50% in size; note: potency is the fitted concentration of half-maximal effect;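 for activity change, negative = cytotoxicity: plate controls were DMSO only for no effect and 92 µM tetraoctylammonium bromide for full effect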
Outline: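 Quantitative HTS in lymphoblastoid cells: 24 hr compound exposure, then CellTiter-Glo ATP luminescence. Positive control was tetraoctylammonium bromide, 6.4pM to 92 uM.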

[5] = Cell Viability - LYMP2-016 (AID 984); conditions: LYMP2-016 lymphoblastoid cell viability, qHTS; series mostly up to 92.2 µM; note: nearly all actives have a fitted effect of over 55% in size; note: potency is the fitted concentration of half-maximal effect; for activity change, negative = cytotoxicity: % is set by controls: 0 for no effect and ±100 for the full control effect
Outline: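 Concentration-dependent ATP depletion measured in LYMP2-016 lymphoblastoid cells, 24 h, 37 C; luciferase-based luminescent detection; Hill-equation AC50.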

[6] = Cell Viability - LYMP2-018 (AID 985); conditions: LYMP2-018 lymphoblastoid cells, viability (qHTS); series mostly up to 92.2 µM; note: nearly all actives have a fitted effect of over 50% in size; note: potency is the fitted concentration of half-maximal effect;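 for activity change, negative = cytotoxicity: plate controls were DMSO only for no effect and tetraoctylammonium bromide at 92 µM for full effect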
Outline: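 In this qHTS viability assay, cells are treated for 24 hr and cellular ATP is quantified by luciferase-based luminescence, with tetraoctylammonium bromide as positive control.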

[7] = Cell Viability - LYMP2-020 (AID 986); conditions: series mostly up to 92.2 µM; note: nearly all actives have a fitted effect of over 55% in size; note: potency is the fitted concentration of half-maximal effect
Outline: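 Cells at 2500 per well receive a 24 hr compound exposure at 37 C. Viability is measured as ATP-dependent luciferase luminescence, with AC50 modeled from qHTS concentration-response curves.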

[8] = Cell Viability - LYMP2-022 (AID 987); conditions: LYMP2-022 lymphoblastoid cell viability; series mostly up to 92.2 µM; note: nearly all actives have a fitted effect of over 55% in size; note: potency is the fitted concentration of half-maximal effect
Outline: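 In this qHTS cytotoxicity screen, compound titrations were incubated 24 hr at 37 C with human lymphoblastoid cells in complete medium. Luciferase-based ATP luminescence provided the viability signal.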

[9] = Cell Viability - LYMP2-026 (AID 989); conditions: LYMP2-026 lymphoblastoid cell viability, qHTS; series mostly up to 92.2 µM; note: nearly all actives have a fitted effect of over 50% in size; note: potency is the fitted concentration of half-maximal effect
Outline: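 Acute toxicity screen in complete culture medium, with 24 hr compound exposure at 37 C. Viability read as cellular ATP via luciferase reaction, with tetraoctylammonium bromide (6.4pM to 92 uM) as positive control.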

[10] = Cell Viability - LYMP1-002 - Assay at 40 hr (AID 994); conditions: LYMP1-002 lymphoblastoid cell viability; series mostly up to 92.2 µM;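 note: 0% = DMSO only and full inhibition = 92 µM tetraoctylammonium bromide; nearly all actives have a fitted effect of over 60% in size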
Outline: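 Concentration-dependent ATP loss after 40 hr treatment at 37 C defined toxicity; AC50 values were obtained by fitting the standard Hill equation.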

[11] = qHTS assay for small molecule antagonists of retinoid X receptor alpha signaling (AID 588546; active = well fitted inhibition curve with a large enough effect in the signal ratio, with a control signal flat, not every such curve was filed as active; the % refers to the signal ratio; note: potency is the fitted concentration of half-maximal effect;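 for max response: cells stimulated with 9-cis-retinoic acid as agonist; % is set by controls: 0 for no effect and ±100 for the full control effect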); conditions: HEK293T RXRa-UAS-bla, beta-lactamase ratio, antagonist mode; measured here: W530 green channel, cytotoxicity proxy
Outline: (§1)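 Beta-lactamase reporter inhibition, read as CCF4 fluorescence ratio (ex 405, em 460/530 nm) after 2 h at RT. HEK293T UAS-bla cells, 2500/well, were stimulated with 9-cis-RA at 500 or 100 nM final alongside test compound for 18 h at 37 C.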

[12] = target: Retinoic acid receptor RXR-alpha (Homo sapiens) (UniProt P19793); experiment: as above; conditions: HEK293T RXRa-UAS-bla, beta-lactamase ratio, antagonist mode
Outline: as §1

[13] = qHTS assay for environmental chemicals that activate the Aryl hydrocarbon Receptor (AhR) signaling pathway (AID 651777); conditions: 1A2-DRE human hepatoma cells, luciferase, 24 h; activation: stronger effect = higher value; note: nearly all actives have a fitted effect of over 15% in size; note: potency is the fitted concentration of half-maximal effect; for activation: % of control where 0% means no effect
Outline: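 Quantitative HTS in stably transfected human liver-derived cells whose luciferase gene sits downstream of the CYP1A2 promoter and dioxin response element. After 24 hr exposure at 37 C, One-Glo luminescence was measured.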

[14] = qHTS assay for cell viability of HEK293 cells (AID 743288); conditions: ATP luminescence (CellTiter-Glo), 18 h; max response: stronger effect = lower value; note: nearly all actives have a fitted effect of over 50% in size; note: potency is the fitted concentration of half-maximal effect
Outline: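 HEK293, 18 h, 37 C, ATP luminescence. Cells at 2,000/well were allowed at least 5 h to settle before dosing; CellTiter-Glo developed 30 min at RT.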

[15] = Cell Viability - Mesenchymal (AID 546); conditions: mesenchymal cells viability, qHTS; activity change, negative = cytotoxicity: at 91.7 µM (top of the series);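 note: cells exposed to compound for 40 hours before reading; 0% = DMSO only and -100% = 100 µM tamoxifen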
Outline: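 CellTiter-Glo luminescence (intracellular ATP, 20 min room temperature) after 40 hr compound exposure at 37 °C of 1000 glomerulus-derived human kidney mesenchymal cells/well; AC50 values obtained by fitting qHTS concentration-response data to the Hill equation.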

[16] = Cell Viability - LYMP1-003 - Assay at 40 hr (AID 964); conditions: LYMP1-003 lymphoblastoid viability; series mostly up to 92.2 µM; note: % is set by controls: 0 for no effect and ±100 for the full control effect; nearly all actives have a fitted effect of over 60% in size
Outline: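 Acute toxicity is scored as a concentration-dependent loss of intracellular ATP in LYMP1-003 cells (2500/well, complete medium) after 40 hr at 37 C, measured by CellTiter-Glo luminescence; AC50 values derive from standard Hill modelling.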

[17] = Cell Viability - LYMP2-004 (AID 966); conditions: LYMP2-004 lymphoblastoid cell viability, qHTS; series mostly up to 92.2 µM; note: nearly all actives have a fitted effect of over 65% in size; note: potency is the fitted concentration of half-maximal effect;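 for activity change, negative = cytotoxicity: plate controls were DMSO only for no effect and tetraoctylammonium bromide control for full effect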
Outline: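 Viable-cell number estimated from ATP luminescence (CellTiter-Glo) in 2500 human lymphoblastoid cells/well after 24 hr at 37 C with compound. AC50 fitted to the standard Hill equation.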

[18] = Cell Viability - LYMP2-021 (AID 974); conditions: LYMP2-021 lymphoblastoid cells viability; series mostly up to 92.2 µM;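 note: compound exposure lasts 24 hours at 37 °C; nearly all actives have a fitted effect of over 55% in size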; note: potency is the fitted concentration of half-maximal effect; for activity change, negative = cytotoxicity: % is set by controls: 0 for no effect and ±100 for the full control effect
Outline: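 In qHTS format, compounds are tested against 2500 lymphoblastoid cells per well for 24 h; viable cell number is inferred from ATP-driven luciferase light, and Hill-equation fitting yields AC50 values.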

[19] = Cell Viability - BJ (AID 421; calls by dose curve;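 note: potency is the fitted concentration of half-maximal effect; cells exposed to compound for 40 hours at 37 °C before readout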); conditions: BJ fibroblast viability, qHTS
Outline: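 Normal human BJ foreskin fibroblasts, 1500/well in complete medium, treated 40 hr at 37 °C. Cellular ATP by CellTiter-Glo luminescence; normalized to DMSO and 100 uM tamoxifen, AC50 from Hill fit.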

[20] = Cell Viability - HepG2 (AID 433; calls by dose curve;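 note: potency is the fitted concentration of half-maximal effect; cells exposed to compound for 40 hours; potency for ATP loss meaning cytotoxicity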); conditions: qHTS
Outline: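 In this qHTS format, a 40 h, 37 °C compound incubation of HepG2 cells in complete medium precedes a 20 min CellTiter-Glo step at room temperature. Tamoxifen and doxorubicin serve as positive controls; Hill-equation fits yield AC50.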

Sequence of Retinoic acid receptor RXR-alpha (Homo sapiens) (P19793 whole entry, looked up): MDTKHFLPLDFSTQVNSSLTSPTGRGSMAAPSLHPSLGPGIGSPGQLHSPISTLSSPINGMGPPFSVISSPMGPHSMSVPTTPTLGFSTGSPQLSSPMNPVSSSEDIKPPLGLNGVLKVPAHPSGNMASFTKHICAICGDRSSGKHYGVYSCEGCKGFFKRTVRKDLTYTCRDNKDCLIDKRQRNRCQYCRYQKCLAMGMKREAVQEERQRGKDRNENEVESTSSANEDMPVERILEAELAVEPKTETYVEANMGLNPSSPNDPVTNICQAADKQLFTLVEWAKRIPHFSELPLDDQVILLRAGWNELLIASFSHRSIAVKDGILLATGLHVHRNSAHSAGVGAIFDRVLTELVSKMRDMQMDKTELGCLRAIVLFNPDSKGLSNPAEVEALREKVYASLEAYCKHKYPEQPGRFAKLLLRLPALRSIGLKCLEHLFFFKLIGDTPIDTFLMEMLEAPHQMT

O=[N+]([O-])c1cc(N(CCO)CCO)ccc1NCCO
active: Potency [14] 44.7 µM
5.15% and -22.9%: max response [11]
inactive: Potency [1] | Potency [2] | Potency [3] | Potency [4] | Potency [5] | Potency [6] | Potency [7] | Potency [8] | Potency [9] | Potency [10] | max response [12] 0.262% and 0.951% | activation [13] -2.68% and -1.58%

S=C(NC1CCCCC1)NC1CCCCC1
inactive: Potency [15] | Potency [16] | Potency [17] | Potency [18] | Potency [1] | Potency [2] | Potency [3] | Potency [4] | Potency [5] | Potency [6] | Potency [7] | Potency [8] | Potency [9] | Potency [10] | max response [12] -14.3% | activation [13] 5.57% | max response [14] -15.2%
-2.99%: max response [11]

C=C(C#N)C(=O)OCC
inactive: Potency [19] > 92 µM | Potency [20] > 92 µM | Potency [15] | Potency [16] | Potency [18] | Potency [1] | Potency [2] | Potency [3] | Potency [4] | Potency [5] | Potency [6] | Potency [7] | Potency [9] | Potency [10] | max response [12] 9.58% | activation [13] -0.801% | max response [14] -12.8%
-6.72%: max response [11]

Cc1ccc(O)c(N)c1
active: Potency [7] 50.1 µM | Potency [8] 39.8 µM | Potency [13] 50.1 µM
inactive: Potency [19] > 92 µM | Potency [20] > 92 µM | Potency [15] | Potency [1] | Potency [2] | Potency [9] | max response [12] 11.9% | max response [14] -7.01%
-2.88%: max response [11]

CCOc1ccc2nc(N)sc2c1
-8.45%: max response [11]
inactive: Potency [19] > 92 µM | Potency [20] > 92 µM | Potency [15] | Potency [16] | Potency [17] | Potency [18] | Potency [1] | Potency [2] | Potency [3] | Potency [4] | Potency [5] | Potency [6] | Potency [7] | Potency [8] | Potency [9] | Potency [10] | max response [12] -7.66% | max response [14] -4.83%
active: Potency [13] 10 µM

Brc1cc(Br)c(Oc2cc(Br)c(Br)cc2Br)cc1Br
inactive: Potency [19] > 92 µM | Potency [20] > 92 µM | Potency [15] | Potency [16] | Potency [17] | Potency [18] | Potency [1] | Potency [2] | Potency [3] | Potency [4] | Potency [5] | Potency [6] | Potency [7] | Potency [8] | Potency [9] | Potency [10] | activation [13] -1.17% | max response [14] -23.2%

O=C(O)c1ccc([N+](=O)[O-])cc1
inactive: Potency [19] > 92 µM | Potency [20] > 92 µM | Potency [15] | Potency [16] | Potency [17] | Potency [18] | Potency [1] | Potency [2] | Potency [3] | Potency [4] | Potency [5] | Potency [6] | Potency [7] | Potency [8] | Potency [9] | Potency [10] | max response [12] 3.05% and 5.55% | activation [13] 0.333% and 2.14% | max response [14] -3.6% and -1.43%
-8.75% and -3.59%: max response [11]

Nc1ccccc1O
inactive: Potency [19] > 92 µM | Potency [20] > 92 µM | Potency [15] | Potency [18] | Potency [1] | Potency [2] | Potency [3] | Potency [4] | Potency [5] | Potency [6] | Potency [7] | Potency [9] | Potency [10] | max response [12] -7.25% | max response [14] -3.09%
21.2%: max response [11]

Cc1cc(-c2ccc(N=Nc3cc(S(=O)(=O)O)c4ccccc4c3N)c(C)c2)ccc1N=Nc1cc(S(=O)(=O)O)c2ccccc2c1N
-6.21%: max response [11]
inactive: Potency [17] | Potency [8] | Potency [9] | max response [12] 0.921% | activation [13] 0.307%

O=C=Nc1ccc(Cl)c(Cl)c1
active: Potency [12] 14.1 µM
26.4%: max response [11]
inactive: Potency [17] | Potency [9]

O=C1OC(=O)c2ccccc21
4.94%: max response [11]
inactive: Potency [19] > 92 µM | Potency [20] > 92 µM | Potency [15] | Potency [16] | Potency [17] | Potency [18] | Potency [1] | Potency [2] | Potency [3] | Potency [4] | Potency [5] | Potency [6] | Potency [7] | Potency [8] | Potency [9] | Potency [10] | max response [12] 20.4% | max response [14] -11.3%

CC(C)(C)C(=O)C1C(=O)c2ccccc2C1=O
inactive: Potency [19] > 92 µM | Potency [15] | Potency [16] | Potency [17] | Potency [18] | Potency [1] | Potency [2] | Potency [4] | Potency [5] | Potency [6] | Potency [7] | Potency [8] | Potency [9] | Potency [10] | activation [13] 5.77% | max response [14] -22.9%

O=C1c2ccccc2C(=O)C1(O)O
-5.61%: max response [11]
active: Potency [17] 50.1 µM
inactive: Potency [20] > 92 µM | Potency [15] | Potency [16] | Potency [18] | Potency [1] | Potency [2] | Potency [3] | Potency [4] | Potency [5] | Potency [6] | Potency [7] | Potency [9] | Potency [10] | max response [12] 29.7% | activation [13] -0.0089% | max response [14] -12.1%

CC/C=C/C/C=C/C/C=C/CCCCCCCC(=O)OCC
inactive: Potency [19] > 92 µM | Potency [20] > 92 µM | Potency [15] | activation [13] 0.56%
active: Potency [17] 31.6 µM | Potency [18] 50.1 µM | Potency [3] 50.1 µM | Potency [4] 50.1 µM | Potency [5] 39.8 µM | Potency [6] 31.6 µM | Potency [7] 39.8 µM | Potency [8] 25.1 µM | Potency [9] 50.1 µM
